Screens (PubChem)
HEK293 tox – HEK 293 cell cytotoxicity; HEK 293 viability, ATP luminescence (CellTiter-Glo), 48-72 h; Potency, µM (series often up to 115 µM), for the others: at the highest dose activity change, negative = cytotoxicity, hits mostly inhibitors; 6.6% of 94,000 active; note: nearly all actives have a fitted effect of over 60% in size
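CellTiter-Glo luminescence (cellular ATP) was read after 48 or 72 hr of compound exposure at 37 degree Celsius. Cells were HEK 293 plated at 250 cells/well.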
3T3 cytotox – cytotoxic compounds in NIH 3T3 cells. 4.3% of 94,000 active. NIH 3T3 viability, CellTiter-Glo ATP luminescence, 48-72 h. Potency, µM (highest dose often 96.7 µM), for inactives: at the highest dose activity change, negative = cytotoxicity, actives largely listed as inhibitors. AID 1345082; note: nearly all actives have a fitted effect of over 55% in size
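ATP-dependent luminescence (CellTiter-Glo) served as the viability signal for NIH 3T3 cells treated with compound for 48 or 72 hr at 37 °C.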
NPR1 antag – antagonists of human natriuretic peptide receptor Npr1. AID 1347048. HEK293 hNpr1 GloSensor cGMP, ANP-stimulated luminescence. 1.6% of 76,000 active. Potency, µM (doses to about 46.3 µM), inactives show at the top dose activity change, negative = inhibition, usual class: inhibitors; calls by dose curve; note: nearly all actives have a fitted effect of over 60% in size
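HEK293 cells stably expressing human Npr1 and cGMP GloSensor pGS-40F, loaded 2 h with 2% GloSensor reagent, given compound 30 min at room temperature. Luminescence read before and 20 min after 0.1 nM hNppA.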
SNCA expr inhib – reduces expression of the alpha-synuclein gene. HEK-293 SNCA-luciferase knock-in, luminescence, 24 h. Potency, µM (titrated, usually from 57.2 µM), for inactives: at the top dose activity change, negative = inhibition, actives largely listed as inhibitors. 0.17% of 140,000 active. AID 1671194;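 note: plate controls were DMSO cells for no effect and cell-free wells for full effect; nearly all actives have a fitted effect of over 45% in size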
Luciferase inh – blocks purified firefly luciferase enzyme activity. P08659. purified P. pyralis luciferase, luminescence, biochemical. Potency, µM (top dose mostly 115 µM), hits mostly inhibitors. 2.5% of 76,000 active; note: nearly all actives have a fitted effect of over 65% in size
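Purified 10nM P. pyralis luciferase with 10uM D-luciferin and 10uM ATP in 50mM Tris acetate pH 7.5, 10mM Mg acetate, 0.01% Tween-20, 0.05% BSA. qHTS titration; luminescence read by CCD imager.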
SNCA viab count – reduces viability of HEK-293 SNCA reporter cells. HEK-293-SNCA-luc viability, GF-AFC fluorescence, 24 h. Potency, µM (top dose mostly 57.1 µM), without a hit: at the top dose activity change, negative = cytotoxicity, hits mostly cytotoxic. 0.12% of 150,000 active. AID 1671193;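 note: 0% = DMSO-treated cells and -100% = medium-only wells without cells; nearly all actives have a fitted effect of over 30% in size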
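Cytotoxicity counterscreen: after 24 h compound treatment of genome-edited SNCA-luciferase HEK-293 cells, live-cell protease substrate GF-AFC read by fluorescence after 30 min; activity scaled between DMSO (0%) and medium-only (-100%), curves Hill-fitted.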
* = called active by the depositor; i = inactive; ? = inconclusive; / = not tested or not shown; [ ] = dose if it differs, or a comment. This is a sample that favours compounds with a hit; in the whole collection about 7.2% have one here. Unless noted, calls come from the whole dose curve; as a rule, active = well fitted curve in the direction sought with a large enough effect; inconclusive = small, poorly fitted or top-dose-only effect, or another doubt; inactive = no such curve, though single readings can be large; an effect the other way counts as inactive or inconclusive. Unless noted, % is set by controls: 0 for no effect and ±100 for the full control effect; potency is the fitted concentration of half-maximal effect.

SMILES	HEK293 tox	3T3 cytotox	NPR1 antag	SNCA expr inhib	Luciferase inh	SNCA viab count
CC(C)c1ccc(CC(=O)N2CCCc3ncc(C(=O)Nc4cccc(C(F)(F)F)c4)cc32)cc1	31.6µM*	?	-27.5%	-16.6%	i	-24.9%
Cc1nc(-c2ccc(F)cc2)n(CC(=O)Nc2ccc(F)cc2)c(=O)c1CCO	?	?	-6.2%	-33.4%	i	-5.5%
Cc1nn(-c2ccccc2)c2c1C(C(C)C)N(C1CN(C(=O)c3ccccn3)C1)C2=O (stereo unspecified)	-28.2%	?	/	/	/	/
COCCNC(=O)Cn1nc2c(cc1=O)CCCCC2	2.4%	4.4%	10.7%	-17.6%	i	0.7%
Cc1nc(C)c(C(=O)N2CCC(Oc3ccc(-c4noc(C5CC5)n4)cc3)C2)s1 (stereo unspecified)	20µM*	?	?	-32.7%	i	?
O=C(Cc1c[nH]c2ncc(-c3ccc4c(c3)OCO4)cc12)N1CCOCC1	?	25.1µM*	?	-1.1%[87.6 µM]	?	-0.6%[87.6 µM]
Cc1noc(C)c1Cc1ccc(C(=O)N2CCC(OCCOc3ccccc3)CC2)o1	39.8µM*	?	/	52.7%	/	-19.9%
Cc1ccc(-c2cnc3n[nH]c(-c4ccccc4)c3n2)cc1	31.6µM*	?	-14.1%[70.6 µM]	-21.5%[87.6 µM]	i	-29.5%[87.6 µM]
COc1ccccc1CC(=O)N1CCCc2ncc(C(=O)Nc3ccc(OC)c(OC)c3)cc21	?	-23.5%	-0.2%	-13.6%	i	-8.0%
NC[C@@](O)(c1ccc(Cl)cc1)c1ccc(-c2cn[nH]c2)cc1	/	/	/	/	/	23.8µM*
O=C(Cc1ccccc1Cl)N1CCN(C(=O)c2nnn3c2COC(c2ccc(F)cc2)C3)CC1 (stereo unspecified)	-7.2%	-23.1%	-2.5%	-22.2%	i	4.8%
O=C1NC(=NC2CCCCC2)C2(CCN(Cc3ccccc3)C2)N1c1cccnc1 (stereo unspecified)	-19.2%	?	/	?	/	-3.7%
CC(C)c1nc2c(c(-c3ccc(Cl)cc3)n1)CCN(Cc1ccc(F)cc1)CC2	39.8µM*	?	/	6.3%	/	-2.8%
CCCNC(=O)CCC1CCN(C(=O)c2ccccc2F)CC1	-16.1%	3.9%	-6.8%	22.1%	39.8µM*	3.6%
CN1CCC2(CCC1=O)CN(Cc1cccc(Cl)c1Cl)CCN2C (stereo unspecified)	-6.4%	-0.4%	-0.7%	?	i	-3.9%
O=C(Cc1ccc(F)cc1)N1CCCN(CCc2ccccc2)c2ccccc21	?	35.5µM*	/	-16.4%	/	-3.1%
O=C(Nc1cccc(F)c1)C1CCCN(Cc2cccc(-c3cccs3)c2)C1 (stereo unspecified)	31.6µM*	?	/	/	/	/
Cn1c([C@H]2CCN(Cc3ccc(F)c(F)c3)C2)nc2ccccc21	50.1µM*	?	-15.8%[70.6 µM]	-25.7%[87.6 µM]	i	-17.9%[87.6 µM]
O=C(CCC(F)(F)F)N1CCCC(CCc2c(F)cccc2F)C1 (stereo unspecified)	-28.7%	?	0.0%	-16.7%	i	3.8%
COc1ccc(-c2cnc3[nH]cc(CC(=O)N4CCCC4)c3c2)cc1	70.8µM*	7.94µM*	?	10.0%[87.6 µM]	22.4µM*	-25.8%[87.6 µM]
COc1ccc2c(c1)sc1ncc(C(=O)NCc3ccccc3F)c(=O)n12	/	/	/	?	/	5.3%
NC(=O)c1cccc(CN2CCC3(CC2)CC(c2ccccc2)=NO3)c1	?	-28.5%	/	54.2%	/	-5.8%
O=C(NCC1CCNC1)C1CCN(c2nc(-c3ccccc3)nc3c2CCC3)CC1 (stereo unspecified)	?	79.4µM*	1.2%	-10.2%	i	-9.2%
COc1ccc(-c2noc([C@@H]3C[C@@H](O)CN3Cc3ccc(CO)o3)n2)cc1	-20.5%[172 µM]	-27.4%[174 µM]	?	130.9%[87.6 µM]	?	-10.1%[87.6 µM]
CCCCCNC(=O)c1nc2cccnc2n(CCCC)c1=O	?	?	/	1.4%[87.6 µM]	/	-4.7%[87.6 µM]
SMILES	HEK293 tox	3T3 cytotox	NPR1 antag	SNCA expr inhib	Luciferase inh	SNCA viab count
O=C1NCCOCCCN(C(=O)Nc2ccc3c(c2)OCCO3)[C@H]2CCCC[C@@H]12	3.2%	2.3%	-17.6%	91.0%	31.6µM*	1.9%
COc1ccc2[nH]cc(CCNC(=O)C3CCCCC(=O)N3Cc3ccccc3)c2c1 (stereo unspecified)	-29.9%	-14.5%	-14.7%	-4.7%	i	-3.4%
O[C@@H]1C[C@@H](c2nc(-c3ccccc3)no2)N(Cc2ncc[nH]2)C1	-7.5%[172 µM]	-10.4%[174 µM]	3.0%[70.6 µM]	177.1%[87.6 µM]	22.4µM*	-6.5%[87.6 µM]
Cc1ccc(CNC(=O)Cn2c(-c3ccccc3)nc(C)c(CCO)c2=O)cc1	79.4µM*	?	-7.8%	-14.6%	i	5.0%
COc1ccc(-c2cc(C[C@H]3CNCC[C@H]3CC(=O)NCc3cccs3)no2)cc1	56.2µM*	89.1µM*	-14.7%[70.6 µM]	-16.2%[87.6 µM]	i	15.9%[87.6 µM]
CC(C)c1cccc(NC(=O)Cn2cccc2-c2nc(-c3ccc4c(c3)OCO4)no2)c1	?	28.2µM*	-3.4%	-12.8%	i	-4.7%
COCc1ccc2c(c1)c(OC(C)(C)C(=O)NCC[S+](C)(=O)[O-])nn2Cc1ccccc1	-26.0%	35.5µM*	-0.6%	49.2%	i	10.6%
CN1CCC(N2CCN(C(=O)C3CCCN(S(C)(=O)=O)CCC(=O)NCC3)CC2)CC1 (stereo unspecified)	i	i	7.3%	7.1%	i	7.6%
COc1ccc([C@H]2C[C@@H](O)[C@@H](O)[C@@H]2NC(=O)c2nc3ccccc3s2)cc1	?	-26.6%[138 µM]	-26.0%[70.6 µM]	33.5%[87.6 µM]	44.7µM*	-11.9%[87.6 µM]
COCCNC(=O)c1ccc2c(c1)N(C)C(CC(=O)N1CCCC1)CO2 (stereo unspecified)	-18.4%	-20.9%	-2.8%	3.6%	i	-6.9%
C=C1/C(=C/C=C2\CCC[C@]3(C)[C@@H]([C@H](C)/C=C/[C@H](O)C4CC4)CC[C@@H]23)C[C@@H](O)C[C@@H]1O	/	/	/	/	/	3.5%
COc1cc(Cl)c(C)cc1NC(=O)Cn1cccc1-c1nc(-c2ccc3c(c2)OCO3)no1	-19.5%	-16.4%	1.5%	3.5%	i	1.0%
O=C(Nc1ccc2c(c1)OCCO2)N1CCCC(Cn2cnc3cccnc32)C1 (stereo unspecified)	6.3%	-0.9%	2.9%	206.1%	28.2µM*	-1.2%
Cc1noc(-c2ccc3c(c2)OCO3)c1C(=O)NCc1cc(F)cc(F)c1	31.6µM*	?	1.9%	21.0%	i	1.5%
